In all, about 310,000 compounds went through this assay and about 14,000 (4.5%) showed an effect of 50% or more. The effect is printed as a negative number. The sample holds strong results, similar compounds and a random draw of the others, so the mix is not that of the screen.
Target: human ether-à-go-go-related gene (hERG) potassium channel (human, UniProt Q12809)
Test: primary screen, population patch clamp on CHO cells stably expressing hERG; higher = less effect of the substance
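Also: peak tail current of the secondary pulse compared with the same well before compound.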

Chain of human ether-à-go-go-related gene (hERG) potassium channel (Q12809 whole entry, looked up): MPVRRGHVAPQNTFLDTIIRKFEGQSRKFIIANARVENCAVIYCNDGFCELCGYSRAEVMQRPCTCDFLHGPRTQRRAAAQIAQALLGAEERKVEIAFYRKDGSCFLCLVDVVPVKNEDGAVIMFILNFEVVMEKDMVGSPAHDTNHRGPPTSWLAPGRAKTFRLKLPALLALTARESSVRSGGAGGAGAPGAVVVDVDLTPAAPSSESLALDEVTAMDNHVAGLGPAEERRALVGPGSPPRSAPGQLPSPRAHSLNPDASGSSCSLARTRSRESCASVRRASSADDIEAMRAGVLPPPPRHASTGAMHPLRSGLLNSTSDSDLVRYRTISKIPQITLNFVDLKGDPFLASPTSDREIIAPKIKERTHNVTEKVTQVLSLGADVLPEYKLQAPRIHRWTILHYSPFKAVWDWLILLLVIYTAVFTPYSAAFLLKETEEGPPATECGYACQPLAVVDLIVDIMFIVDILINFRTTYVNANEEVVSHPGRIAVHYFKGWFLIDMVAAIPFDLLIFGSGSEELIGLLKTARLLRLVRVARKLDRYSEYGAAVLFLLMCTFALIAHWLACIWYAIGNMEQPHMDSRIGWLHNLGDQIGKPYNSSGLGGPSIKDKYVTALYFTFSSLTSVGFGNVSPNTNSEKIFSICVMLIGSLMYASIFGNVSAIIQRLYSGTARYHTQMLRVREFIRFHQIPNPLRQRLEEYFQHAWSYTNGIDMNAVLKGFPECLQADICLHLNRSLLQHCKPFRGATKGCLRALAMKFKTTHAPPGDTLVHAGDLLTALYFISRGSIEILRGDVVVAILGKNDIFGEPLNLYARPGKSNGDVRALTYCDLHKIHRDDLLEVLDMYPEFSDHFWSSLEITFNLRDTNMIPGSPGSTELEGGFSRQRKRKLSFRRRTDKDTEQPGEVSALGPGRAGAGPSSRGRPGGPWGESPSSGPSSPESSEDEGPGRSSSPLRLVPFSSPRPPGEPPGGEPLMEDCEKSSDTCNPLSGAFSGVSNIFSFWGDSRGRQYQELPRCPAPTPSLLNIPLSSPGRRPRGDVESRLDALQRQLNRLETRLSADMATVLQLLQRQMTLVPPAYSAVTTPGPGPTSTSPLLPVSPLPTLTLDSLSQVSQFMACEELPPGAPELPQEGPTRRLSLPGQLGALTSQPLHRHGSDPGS

SMILES | hERG current change (%, negative = inhibition) at 10uM [%]
CCOC(=O)c1cc(NC(=O)N(CC)CC)c(C)nc1C | 5.59
N#CCCN1CCN(S(=O)(=O)c2ccc(S(=O)(=O)NC3CC3)cc2)CC1 | -1.76
Cc1ccc(-c2csc(NC(=O)c3ccc([N+](=O)[O-])o3)n2)cc1 | 6.85
Cc1nc2c(C(=O)N3CCN(c4ccccn4)CC3)cnn2c(C)c1Cc1cccc(Cl)c1 | -43.4
O=[N+]([O-])c1ccc(-n2nnnc2-c2ccccc2)cc1 | -21.3
CCCCNC(=S)Nc1ccc(Cl)cc1 | 3.01
Cc1cc(N2C(=O)C(O)=C(C(=O)c3cccs3)C2c2cccc(Br)c2)no1 (stereo not drawn) | 6.05
COc1ccccc1NC(=O)CN1CCC(C(=O)c2ccc(F)cc2)CC1 | -38.5
O=C(Nc1nc(-c2ccccn2)cs1)c1ccc(Br)s1 | 7.34
Cc1ccc(C(C)C)c(OCc2nnc(SCC(=O)Nc3ncc(C)s3)n2C)c1 | -4.11
CCN1CCN(c2ccc(S(=O)(=O)N3CCOCC3)cc2NC(=O)C(C)Oc2cccc(Cl)c2)CC1 (stereo not drawn) | -70.8
O=C(NCCCC1CCCC1)C1CCC(=O)N(Cc2cccc(F)c2)C1 (stereo not drawn) | -15.2
COc1cc(/C=C(/C(=O)c2cccs2)c2nc3ccccc3[nH]2)ccc1O | -22.2
CC1(C)O[C@@H]2C[C@H]3[C@@H]4CCC5=CC(=O)C=C[C@]5(C)[C@@]4(F)[C@@H](O)C[C@]3(C)[C@]2(C(=O)CO)O1 | 13.7
Cc1ccc(C)c(NC(=S)NC(C)C(c2ccccc2)N2CCN(C)CC2)c1 (stereo not drawn) | -48
CC(C)C[C@@H](COc1ccccc1)N1CCN(Cc2ccccc2)CCC1=O | -35.4
Oc1ccc(/C=N/Nc2nc(-c3cccnc3)nc3ccccc23)c(O)c1 | -2.97
CSc1ccccc1NC(=O)COc1ccc(Cl)cc1 | -17.5
O=C(CN1CCN(c2ccccn2)CC1)Nc1ccc([N+](=O)[O-])cc1C(=O)Nc1ccccc1F | -34.7

SMILES | hERG current change (%, negative = inhibition) at 10uM [%]
CCN1C(=O)/C(=C/c2ccc3c(c2)CCN3CCCCl)C(=O)NC1=S | -3.76
Cc1ccc(S(=O)(=O)Nc2ccnc3ccccc23)cc1 | -4.28
Cc1ccc(-c2csc(NC(=O)C[n+]3cc(-c4ccc(C)cc4)n4c3CCC4)n2)cc1.[Cl-] | -72.5
COCCNC(=O)/C(C#N)=C/c1ccc(O)cc1 | 10.6
Cc1cc(C(=O)NNc2cc(Cl)ccc2Cl)no1 | 6.55
CCCCn1c(SCC(=O)N2CCC(C)CC2)nc2ccsc2c1=O | -70.7
CCCCN(CC)c1nc(N)c(C#N)c(CC#N)c1C#N | -24.9
COc1cccc(Nc2ncnc3onc(-c4ccccc4OC)c23)c1 | -4.9
CN(C)CCCN=Cc1c(O)n(CCc2ccc(F)cc2)c(=O)[nH]c1=O | 15.2
O=C(CCNc1ccc(Cc2ccncc2)cc1)c1ccc([N+](=O)[O-])cc1 | -56.8
COc1ccc(Nc2nnc(-c3ccc(C(N)=O)cc3)c3ccccc23)cc1 | -33.9
Cn1c(=O)[nH]c(=O)c2c1nc(CN1CCN(Cc3ccccc3)CC1)n2CC(N)=O | 7.32
Cc1ccccc1N1CCN(CC(=O)Nc2ccccc2C(=O)NC2CC2)CC1 | -62.4
Cc1cc(Cl)ccc1OCC(=O)N1CCN(C)CC1 | -12.5
COC(=O)c1ccc(COc2ccc(Cl)cc2)o1 | 2.11
Cc1ccc(C)c(NC(=O)c2ccc3nccnc3c2)c1 | 2.6
O=C(CN1CCN(c2ccc(Cl)cc2)CC1)c1ccccc1 | -6.33
Cc1ccc(NC(=O)O/N=C/c2cccc([N+](=O)[O-])c2)cc1 | -15.8
CC(C)c1ccc(/C=C2\SC(=S)N(CCC(=O)NCCCn3ccnc3)C2=O)cc1 | -17.3

SMILES | hERG current change (%, negative = inhibition) at 10uM [%]
O=C(N/N=C/c1ccco1)c1cc([N+](=O)[O-])cc([N+](=O)[O-])c1 | 6.85
CC(NC(=O)c1nn(C)c(=O)c2ccccc12)c1ccc(F)cc1 (stereo not drawn) | -3.84
CCCN(CCC)Cc1c(C(=O)OCC)nnn1-c1nonc1N | -12.7
COc1ccc(O)c(CN2CCCC(N3CCc4ccccc4C3)C2)c1 (stereo not drawn) | -46.6
Cc1cc(C)c(OCCOCCN2CCN(C)CC2)c(Cl)c1.O=C(O)C(=O)O | -5.21
CCN(CC)S(=O)(=O)c1ccc(NC(=O)C2CCCO2)cc1 (stereo not drawn) | 6.96
Cc1ccc(CN2CCC(c3cc(-c4cccs4)n[nH]3)CC2)cc1 | -82.1
Cc1ccc2c(c1)N(CC(=O)N1CCOCC1)C(=O)CO2 | 4.9
CCc1ccc(NC(=O)COC(=O)CCc2nc3cc(S(=O)(=O)N(CC)CC)ccc3n2C)cc1 | -60
COc1c(Cl)cc(Cl)cc1C(=O)Nc1ccccc1N1CCN(C(C)=O)CC1 | 3.01
C[C@@H](CSc1ccc(Br)cc1)CN1CC[C@H](O)CCC1=O | -12
CCN(CC)C(=O)c1cc2c(=O)c3cc(Cl)ccc3oc2nc1C | -66.1
CCOC(=O)Cn1c(CN2CCN(C(=O)c3ccco3)CC2)nc2c1c(=O)n(C)c(=O)n2C | -13.3
CC1CC(C)CN(C(=O)CCc2ccccc2)C1 (stereo not drawn) | -2.16
CN(C)CCCN(Cc1ccccc1)C(=S)Nc1ccc(SC(F)F)cc1 | -75.1
c1ccc(COc2cncc(-c3cccnc3)c2)cc1 | -17.8
O=C(COc1ccc(S(=O)(=O)NC2CCCCC2)cc1)NCCC1=CCCCC1 | 2.33
CCCCN1C(=O)C(NC(=O)C2CC2)(C(F)(F)F)C2=C1CC(C)(C)CC2=O (stereo not drawn) | 10.9
Cn1c(C(=O)N2CCN(c3ccc(Cl)cc3)CC2)cc2c(=O)[nH]c3ccccc3c21 | -114
